# Over roughly 110,000 compounds, “z-score” has its median near -0.1; the highest 2% begin near 2. This is one part of a sample in which the highest values are shown more often than they occur. Calls of active or inactive are those of the source.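 Rule for the calls: active = z-score in the third read window above 3 or below -3; inactive = the rest.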
# Biological target: Metabotropic glutamate receptor 8 (Rattus norvegicus) (UniProt P70579)
# Experiment: rat mGluR8 modulators via GIRK flux, primary screen, cell-based, thallium flux, HTS (AID 488969)
# Settings: HEK293 rat mGluR8, GIRK (G protein-gated inwardly rectifying potassium channel) thallium flux, FluoZin2; at 10 µM; stronger effect = higher value; submaximal glutamate (EC20) added with thallium
# Chain of Metabotropic glutamate receptor 8 (Rattus norvegicus) (P70579 whole entry, looked up): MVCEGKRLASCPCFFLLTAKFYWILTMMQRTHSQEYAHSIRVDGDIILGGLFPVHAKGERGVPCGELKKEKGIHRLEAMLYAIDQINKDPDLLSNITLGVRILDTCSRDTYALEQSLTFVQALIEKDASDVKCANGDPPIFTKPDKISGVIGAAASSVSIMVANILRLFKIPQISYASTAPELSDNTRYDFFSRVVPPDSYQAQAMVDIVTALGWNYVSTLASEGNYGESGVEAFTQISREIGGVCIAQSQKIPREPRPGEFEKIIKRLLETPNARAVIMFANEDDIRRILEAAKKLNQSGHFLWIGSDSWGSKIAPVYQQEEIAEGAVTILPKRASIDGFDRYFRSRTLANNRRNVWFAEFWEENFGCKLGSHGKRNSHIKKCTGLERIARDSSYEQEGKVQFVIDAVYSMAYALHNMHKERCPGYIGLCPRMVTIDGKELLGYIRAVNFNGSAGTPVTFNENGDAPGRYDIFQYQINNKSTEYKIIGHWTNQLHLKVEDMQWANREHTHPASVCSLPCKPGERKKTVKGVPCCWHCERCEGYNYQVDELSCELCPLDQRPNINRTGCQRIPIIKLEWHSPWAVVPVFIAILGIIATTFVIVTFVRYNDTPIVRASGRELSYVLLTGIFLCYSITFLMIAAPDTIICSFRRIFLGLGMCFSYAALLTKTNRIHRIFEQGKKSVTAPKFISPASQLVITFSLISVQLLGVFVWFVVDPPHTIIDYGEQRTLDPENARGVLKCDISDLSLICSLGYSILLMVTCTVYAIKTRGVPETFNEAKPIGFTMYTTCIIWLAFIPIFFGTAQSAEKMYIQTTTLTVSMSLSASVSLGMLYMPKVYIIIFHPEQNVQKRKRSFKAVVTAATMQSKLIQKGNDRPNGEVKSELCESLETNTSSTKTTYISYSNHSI
row,Structure (SMILES),z-score
1,CC(C)(C)CC(=O)NC(=S)Nc1ccccc1C(F)(F)F,0.863
2,Cc1cc(C)n2nc(C(=O)OCC(=O)c3cc(C)n(C)c3C)nc2n1,-0.164
3,CCOC(=O)c1ccc(NC(=O)C2=C(C)Nc3nc(CCCO)nn3C2c2cccc(C)c2)cc1 (stereo unspecified),0.0656
4,CCOC(=O)c1c(C)n(C)c2ccc(O)c(CN(C)C)c12,2
5,Cn1c(=O)c(C(=S)NC(=O)C2CC2)c(N)n(Cc2ccccc2)c1=O,0.362
6,COC(=O)CC(=O)CSc1nc2c(cc1C#N)CCC2,-0.106
7,C=CCn1c(Cc2cccs2)nnc1SCC(=O)c1ccc2ccccc2c1,-0.708
8,Cc1cc(C(=O)NCc2ccccc2F)cs1,-0.288
9,CCC(=O)Nc1nnc(SCCOC)s1,0.214
10,CCN(C(=O)c1cc2ccccc2oc1=O)c1cccc(C)c1,0.00276
11,COc1cccc(C(=O)OCC(=O)Nc2cc(C)c(C)cc2[N+](=O)[O-])c1,-0.131
12,COCC(C)n1c(C)cc(C(=O)COC(=O)c2oc3ccccc3c2C)c1C (stereo unspecified),-0.927
13,O=C(Cn1cc(/C=N/O)c2ccccc21)N1CCOCC1,-0.312
14,Cc1ccc2c(Cl)cc(Cl)c(OCC(=O)Nc3cc(S(=O)(=O)N(C)C)ccc3C)c2n1,-0.0675
15,O=C(CNC1CCCCCC1)Nc1ccc(N2CCCC2)cc1,2.66
16,Cc1ccc(NC(=O)c2nccnc2C(=O)O)cc1C,-0.208
17,CCCCCCCCc1nc(=S)[nH][nH]1,15.3 (active)
18,N#CCC(=O)N/N=C1\CCCCC1C1CCCCC1 (stereo unspecified),0.419
19,CC(Oc1ccc(Cl)cc1Cl)C(=O)NCCN1CCOCC1 (stereo unspecified),0.00607
20,COC(=O)C(NNc1ccccc1)(NC(=O)c1cccc(F)c1)C(F)(F)F (stereo unspecified),-0.19
21,O=C(NCc1ccc(F)cc1)C1CCN(C(=O)NCc2ccccc2)CC1,0.336
22,COC(=O)CSc1ncnc2c1cnn2Cc1ccccc1,-0.981
23,COc1ccc(C(C[N+](=O)[O-])c2c(-c3ccccc3)cc3ccccn23)cc1 (stereo unspecified),0.715

row,Structure (SMILES),z-score
1,O=C(Nc1ccccc1C(F)(F)F)Nc1cccc2ccccc12,0.33
2,Cc1ccc(C)n1-c1sc2c(c1C#N)CCCC2,-0.0485
3,O=C(COc1ccccc1Cl)Nc1nc(-c2cccs2)cs1,0.4
4,CCOc1ccccc1N1CCN(C(=O)C(F)(F)F)CC1,-0.337
5,Cc1[nH]c2ccccc2c1C(=O)COC(=O)C1CC(=O)N(Cc2ccccc2)C1 (stereo unspecified),-0.363
6,O=C(NCc1ccncc1)C(=O)Nc1nc(C23CC4CC(CC(C4)C2)C3)cs1,0.792
7,Cc1ccc(C2N(c3ccc(F)cc3)C(=O)C3CCCN32)cc1 (stereo unspecified),0.214
8,COc1ccccc1NC(=O)c1cccc(NC(=O)c2ccco2)c1,-0.669
9,O=C(NCc1ccccn1)c1ccc(CNS(=O)(=O)c2ccc(F)cc2)cc1,-0.111
10,CN(C)CCCNc1ncnc2c1cnn2-c1ccccc1,0.0262
11,NC(=O)C1CNc2ccccc2O1 (stereo unspecified),2.79
12,CNC(=S)N1CCN(C(=O)c2ccco2)CC1,2.05
13,C=CCN(C)CC/C=C1\c2ccccc2CSc2ccccc21,1.99
14,Cc1ccc(NC(=O)C(=O)NNC(=O)c2ccccc2C)cc1Cl,-0.171
15,CCCc1ccc(OCC(=O)NNC(=S)NC(=O)c2ccco2)cc1,5.78 (active)
16,O=P(CCNCc1ccco1)(c1ccccc1)c1ccccc1,0.267
17,Cc1ccc(-c2cc(C(=O)NCc3cnn(C)c3C)c3cc(Br)ccc3n2)cc1,-0.453
18,CCCOC(=O)NC(CC)COC(=O)Nc1cc(C)ccc1C (stereo unspecified),-0.0367
19,Cn1c(SCC(=O)NNC(=O)Cc2ccccc2)nnc1-c1ccc(Cl)cc1,-0.126
20,CC(C)c1ccc2[nH]c(O)c(N=NC(=S)NCCc3ccccc3)c2c1,0.396
21,Cc1ccc(C)c(NC(=S)N2CCC(c3nc4ccccc4s3)CC2)c1,0.656
22,Cn1c(C(=O)NCCCN2CCCC2=O)cc2c(=O)n(C)c3ccccc3c21,-0.963
23,O=C(CCSc1ccccc1)Nc1nccs1,0.115

row,Structure (SMILES),z-score
1,O=C(N/N=C/c1ccc2cccc(OCc3ccccc3)c2n1)c1ccc(Br)cc1,3.65 (active)
2,COC(=O)c1ccc(NC(=O)C(=O)N2CCN(C(=S)NCCc3ccccc3)CC2)cc1,-0.154
3,Cc1ccc(C(=O)NCCCn2ccnc2)cc1[N+](=O)[O-],0.161
4,CN(CC(=O)NCCN1CCN(c2ccccc2)CC1)S(=O)(=O)c1ccc2c(c1)CCC(=O)N2,0.291
5,O=C(c1cnn2c(C(F)(F)F)cc(-c3ccco3)nc12)N1CCc2ccccc2C1,-1.04
6,S=c1nn[nH]n1C12CC3CC(CC(C3)C1)C2,2.46
7,COc1ccc(-c2nc(C#N)c(N3CCC(C(N)=O)CC3)o2)cc1,-0.0894
8,Clc1ccc(-c2nnc3c4ccccc4nc(N4CCOCC4)n23)cc1Cl,-0.168
9,CC(NC(=O)C1CCC1)c1ccc(Br)cc1 (stereo unspecified),-0.264
10,O=C1C2CCCCC2C(=O)N1c1cccc(OS(=O)(=O)c2ccccc2)c1 (stereo unspecified),-0.275
11,O=C(Nc1cccc(Oc2ccc3c(c2)C(=O)NC3=O)c1)c1cccs1,0.83
12,CCCCn1c(SC(C)C(N)=O)nc2cc(C(=O)OC)ccc2c1=O (stereo unspecified),3 (active)
13,CCCCc1c(O)nc(SCC(=O)N2CCOCC2)[nH]c1=O,0.0929
14,CC(C)Cn1cc(C(=O)NC2CCN(Cc3ccccc3)CC2)c2c3ccccc3n(C)c2c1=O,-0.13
15,CC(C)n1c(O)c(N=NC(=O)Cn2ccc(C(F)(F)F)n2)c2ccccc21,1.13
16,CN(C)c1ccc(/C=N/NC(=S)NCc2ccco2)cc1,0.0065
17,COc1ccc(-c2nnc(SC(C)C(=O)NNC(=O)c3ccc(C)cc3)o2)cc1 (stereo unspecified),2.1
18,Clc1ccc2c(N3CCCC3)ccnc2c1,2.36
19,Cc1cccc2cc(CN(Cc3ccc(F)cc3)C(=O)C(F)(F)F)c3nnnn3c12,-0.681
20,CCn1nnc(NC(=O)c2cccnc2Cl)n1,-0.48
21,CCOCCCNC(=O)CN1C(=O)CSc2cc(S(=O)(=O)N3CCCCCC3)ccc21,-0.263
22,COc1cc(Nc2nc(SCC#N)nc3ccccc23)cc(OC)c1OC,2.31
23,Cc1cc(Cl)ccc1OC(C)C(=O)Nc1ccc([N+](=O)[O-])cn1 (stereo unspecified),2.07

row,Structure (SMILES),z-score
1,COC(=O)c1ccccc1NC(=S)NC(=O)CC(C)C,0.252
2,COc1ccc2nc(N3C(=O)/C(=C/c4ccccc4)NC3=S)sc2c1,11.9 (active)
3,COc1cccc(N/C=C(\C#N)c2ccc(OCCCF)cc2)c1,0.135
4,COc1ccc(CC(=O)Nc2cc(=O)n(C)c(=O)n2C)cc1,2.78
5,COc1c(Cl)cc(Cl)cc1CNCCNCCO,0.598
6,CCCCCOC(=O)Cn1c(N2CCOCC2)nc2c1c(=O)[nH]c(=O)n2C,-0.228
7,CCOc1ccc(OCC)c(NC(=O)C2CCN(S(=O)(=O)c3cccc4nonc34)CC2)c1,0.0264
8,COc1cc(NC(=S)Nc2cccnc2)cc(OC)c1OC,-0.192
9,Cc1ccc(-n2nc(CN3CCOCC3)c(-c3ccccc3)c2N)c(C)c1,-0.0359
10,Cc1ccc(-n2nc(-c3cccnc3)cc2C(=O)N2CCOCC2)c(C)c1,0.372
11,CC(=O)c1cccc(NC(=O)C2CC(c3ccc(F)cc3)=NO2)c1 (stereo unspecified),-0.0875
12,CNCCCOc1ccc(C(C)(C)c2ccccc2)cc1,0.32
13,CS(=O)(=O)N1CCC(C(=O)NCc2ccco2)CC1,0.432
14,Cc1cccc(-n2ncc3c(NCCCO)ncnc32)c1,0.607
15,Cc1cccc(Oc2ccccc2NC(=O)c2cnccn2)c1,-0.109
16,O=C(O)c1ccc(N2C(=O)c3cccc(Oc4ccc(Cl)cc4)c3C2=O)cc1,0.79
17,COc1ccc(C(=O)Nc2c(C)ccc3nsnc23)cc1[N+](=O)[O-],0.723
18,CC(C)CCn1c(Cl)nc2c1c(=O)n(C)c(=O)n2C,2.04
19,Cc1ccc(N2C(=S)N=C(Nc3ccccc3C)C23CCOC(C)(C)C3)cc1 (stereo unspecified),15 (active)
20,O=C(CNC(=S)NC(=O)c1ccc(F)cc1)c1ccccc1,-0.0791
21,COc1cccc(C(=O)Cn2c(=O)n(CC3CCCO3)c(=O)c3ccccc32)c1 (stereo unspecified),-0.719
22,CC1=NN(c2ccccc2)C(=O)C1C(=O)c1ccc(Cl)cc1 (stereo unspecified),2.14
23,CCOC(=O)C(C)On1c(-c2cccc(Cl)c2)nc2ccc([N+](=O)[O-])cc21 (stereo unspecified),0.66

row,Structure (SMILES),z-score
1,CCOc1ccccc1NC=C1C(=O)OC2(CCCCC2)OC1=O,0.615
2,CC(=O)c1ccc(OCC(O)CN2C(C)CCCC2C)cc1 (stereo unspecified),-0.288
3,CC1CCCCN1c1nnc(NC(=O)c2cc(-c3ccc(Br)cc3)on2)s1 (stereo unspecified),-0.71
4,Cc1c(NC(=O)CSc2ccc(Cl)cc2)cccc1-c1nc2ncccc2o1,-0.212
5,CC(C)CCn1c(O)c(N=Nc2ccccn2)c2ccccc21,1.19
6,CC(C)c1ccc(OCC(=O)NC(=S)Nc2ccc3c4c(cccc24)CC3)cc1,1.27
7,Cc1nn(-c2ccccc2)c(N2CCCC2)c1/C=N/NC(=S)Nc1ccccc1C(F)(F)F,0.583
8,O=C(NCc1ccco1)c1cccc(S(=O)(=O)N2CCc3ccccc32)c1,-0.341
9,COc1ccc(C2c3c(ncn(CCN4CCOCC4)c3=N)Oc3ccc4ccccc4c32)cc1OC (stereo unspecified),0.922
10,CCNC(=S)N/N=C/c1ccco1,0.768
11,O=C(NNC(=S)NCc1ccccc1)c1ccc(OC(F)F)cc1,2.12
12,O=C(/C(=C/c1ccc(Cl)cc1)c1nc2ccccc2[nH]1)c1ccccc1,-0.287
13,c1ccc(Cc2nnc(-c3ccccc3)o2)cc1,10.4 (active)
14,Cc1c(NC(=O)C(C)OC(=O)c2cc(Cl)nc(Cl)c2)c(=O)n(-c2ccccc2)n1C (stereo unspecified),0.0979
15,Cc1cc(C)n(-c2ccc(C(=O)OCC(=O)Nc3ccc(Cl)c(S(=O)(=O)N(C)C)c3)cc2)n1,15.5 (active)
16,CCOC(=O)CSc1c(-c2ccccc2)c2cc(Cl)ccc2[nH]c1=O,-0.516
17,Cc1ccc(C(=O)NCCSc2ccc(Cl)cc2)cc1S(=O)(=O)Nc1ccccc1,-0.43
18,Cc1ccc(OCC(=O)NC(=S)Nc2cccc(C)n2)cc1,1.99
19,O=C(Cn1nc(Cc2ccncc2)c2ccccc2c1=O)N1CCN(C(=O)c2ccco2)CC1,3.76 (active)

# Reference: PubChem BioAssay AID488969 (Vanderbilt High Throughput Screening Facility, 2010)
